An excerpt weighted towards active compounds, which were near 9.9% of everything screened.
KB-V1 MDR tox: qHTS assay for MDR1-selective chemotherapeutics: Primary screen using the drug-selected MDR subline cells KB-V1. KB-V1 MDR cells viability, CellTiter-Glo, 72 h. Potency, µM (highest dose often 46.1 µM), usual class: cytotoxic. 400,000 tested, 3.4% active. AID 1347076, 2019; also: potency is read from the fitted curve at half-maximal effect; % is scaled to controls: 0 for no effect and ±100 for the full control effect; nearly all actives have a fitted effect of over 60% in size
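Following 72 h at 37 degrees C with compound, KB-V1 cell viability was read by CellTiter-Glo luminescence, medium being phenol-red-free DMEM plus 10% FBS; concentration-response parameters came from normalized, curve-fitted qHTS data.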
KB-3-1 cytotox: qHTS assay for MDR1-selective chemotherapeutics: Primary screen using the parental adenocarcinoma cell KB-3-1 | Potency, µM (highest dose often 46.1 µM), hits mostly cytotoxic | AID 1347075, 2019 | 400,000 tested, 1.4% active | KB-3-1 viability, CellTiter-Glo ATP luminescence, 72 h; also: potency is read from the fitted curve at half-maximal effect; % is scaled to controls: 0 for no effect and ±100 for the full control effect; nearly all actives have a fitted effect of over 60% in size
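Parental KB-3-1 adenocarcinoma cells in phenol-red-free DMEM with 10% FBS were pin-treated with compounds at several concentrations, incubated 72 h at 37 °C, and viability read by CellTiter-Glo luminescence; concentration-effect curves were fitted after normalization.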
SW480 rereplic: A quantitative high throughput screen for small molecules that induce DNA re-replication in SW480 colon adenocarcinoma cells; 340,000 tested, 1.8% active; AID 624297, 2012; SW480 DNA re-replication, Hoechst DNA content imaging, 48 h; Potency, µM (doses to about 46.1 µM), without a hit: top-dose re-replication activation, actives largely listed as activators; also: potency is read from the fitted curve at half-maximal effect; % of control where 0% means no effect; nearly all actives have a fitted effect of over 55% in size
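250 cells/well; 23 nL cpd via pin tool; 48 hr, 37 C, 5% CO2; Hoechst 40 min; imager read of total nuclear intensity, ex 405/em 500-530 nm.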
IL-1B inflam inh: qHTS for Inhibitors of Inflammasome Signaling: IL-1-beta AlphaLISA Primary Screen; THP-1 LPS/ATP IL-1B secretion, AlphaLISA, 16 h; active compounds read low; activity change, % at 57.5 µM; 360,000 tested, 4.7% active; in the data active = activity change below about -50%; inconclusive = mostly about -30% to -49%; also: % is scaled to controls: 0 for no effect and ±100 for the full control effect
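Secreted IL-1B measured by AlphaLISA bead assay after 16 h compound exposure of THP-1 cells; compounds (final up to 57.5 uM) added 1 h before LPS (250 ng/mL) and ATP (1.25 mM) stimulation; lower signal means less secretion.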
MCF10A rereplic: A quantitative high throughput screen for small molecules that induce DNA re-replication in MCF 10a normal breast cells. 350,000 tested, 2.9% active. MCF 10A DNA re-replication, Hoechst nuclear intensity, 48 h. Potency, µM (titrated, usually from 46.1 µM), without a hit: at the highest dose activity, positive = re-replication, actives largely listed as activators; also: potency is read from the fitted curve at half-maximal effect; % of control where 0% means no effect; nearly all actives have a fitted effect of over 50% in size
* marks the source's active call; other numbers are inactive results. Unless noted, calls follow the shape of the dose curve; as a rule, active = well fitted curve in the direction sought with a large enough effect; inconclusive = small, poorly fitted or top-dose-only effect, or another doubt; inactive = no such curve, though single readings can be large; an effect the other way counts as inactive or inconclusive.

For Cc1ccc2c(c1)c(=O)c1ccccc1n2CCCC(=O)Nc1c(F)cccc1F the results were KB-V1 MDR tox inactive and KB-3-1 cytotox inactive.
`C[C@H]1CN([C@@H](C)CO)C(=O)Cc2cc(NC(=O)CCC(F)(F)F)ccc2O[C@H]1CN(C)S(C)(=O)=O` gave KB-V1 MDR tox inactive, KB-3-1 cytotox inactive, SW480 rereplic 2%, IL-1B inflam inh 14 and MCF10A rereplic 2%.
`Cn1c(SCC(=O)Nc2ccccc2[N+](=O)[O-])nnc1C(F)(F)F` gave KB-V1 MDR tox inactive, KB-3-1 cytotox inactive, SW480 rereplic -3%, IL-1B inflam inh 5 and MCF10A rereplic 2%.
Cc1ccc(C)c(Nc2c([N+](=O)[O-])c(=O)oc3ccccc23)c1 was read as KB-V1 MDR tox inconclusive, KB-3-1 cytotox inactive, SW480 rereplic inconclusive, IL-1B inflam inh -58* and MCF10A rereplic inconclusive.
CC(=O)Nc1ccc(S(=O)(=O)NCC(=O)Nc2ccc3c(c2)OCO3)cc1 was read as KB-V1 MDR tox inactive, KB-3-1 cytotox inactive, SW480 rereplic 1%, IL-1B inflam inh -5 and MCF10A rereplic 0%.
Screening CC1(C(=O)Nc2cccc3cccnc23)CCN1Cc1ccccc1OC(F)F (stereo not given) returned KB-V1 MDR tox inactive, KB-3-1 cytotox inactive and IL-1B inflam inh -9.
Screening CCc1ccccc1NC(=S)N(CCN(C)C)C(C)c1ccccn1 (stereo not given) returned KB-V1 MDR tox inactive, KB-3-1 cytotox inactive, SW480 rereplic -8%, IL-1B inflam inh 3 and MCF10A rereplic -1%.
Screening COc1cccc(/C=N/Nc2nc(Nc3ccccc3)nc(-n3nc(C)cc3C)n2)c1O returned KB-V1 MDR tox inconclusive, KB-3-1 cytotox 5.2µM*, SW480 rereplic 5.8µM*, IL-1B inflam inh 0 and MCF10A rereplic 15µM*.
`Cc1noc(C)c1NC(=O)N(C)C[C@H]1Oc2ccc(NC(=O)Cn3cnnn3)cc2C(=O)N([C@H](C)CO)C[C@@H]1C` gave KB-V1 MDR tox inactive, KB-3-1 cytotox inactive, SW480 rereplic -1%, IL-1B inflam inh 14 and MCF10A rereplic -16%.
CCOC(=O)Cn1cc(/C=C(/C#N)C(=O)NC(C)C)c2ccccc21 was read as KB-V1 MDR tox inactive, KB-3-1 cytotox inactive, SW480 rereplic -4%, IL-1B inflam inh -1 and MCF10A rereplic -3%.
For Oc1ccc(N=Nc2ccccc2)cc1 the results were KB-V1 MDR tox inactive, KB-3-1 cytotox inactive, SW480 rereplic -5%, IL-1B inflam inh 1 and MCF10A rereplic -5%.
For CC1(CCc2ccccc2)NC(=O)N(CC(=O)Nc2ccc(OC(F)F)cc2)C1=O (stereo not given) the results were KB-V1 MDR tox 21µM*, KB-3-1 cytotox inactive, SW480 rereplic 1%, IL-1B inflam inh inconclusive and MCF10A rereplic 4%.
Screening COCCCNCCOc1ccc(C(C)(C)c2ccccc2)cc1 returned KB-V1 MDR tox inactive, KB-3-1 cytotox inactive, SW480 rereplic inconclusive, IL-1B inflam inh -68* and MCF10A rereplic inconclusive.
Screening COC(=O)C(Cc1ccccc1)NC(=O)c1cc(=O)[nH]c2ccccc12 (stereo not given) returned KB-V1 MDR tox inactive, KB-3-1 cytotox inactive, SW480 rereplic 2%, IL-1B inflam inh -103* and MCF10A rereplic 14%.
Screening O=C(CN(Cc1ccc(Cl)cc1)C(=O)c1csnn1)NCc1ccccc1 returned KB-V1 MDR tox inactive, KB-3-1 cytotox inconclusive, SW480 rereplic 2%, IL-1B inflam inh -9 and MCF10A rereplic -7%.
Screening O=C(CN1CCN(c2ccccn2)CC1)N1c2ccccc2CCc2ccccc21 returned KB-V1 MDR tox 5.8µM*, KB-3-1 cytotox inactive, SW480 rereplic 11%, IL-1B inflam inh -6 and MCF10A rereplic 14%.
Screening COc1ccc(C(C(=O)NC2CCCCC2)N(C(=O)c2cccs2)c2ccc3c(c2)OCO3)cc1 (stereo not given) returned KB-V1 MDR tox inactive, KB-3-1 cytotox inactive, SW480 rereplic 4%, IL-1B inflam inh 4 and MCF10A rereplic inconclusive.
For COC(=O)[C@@H](Cc1c[nH]c2ccccc12)NC(=O)CNC(=O)c1ccccc1OC the results were KB-V1 MDR tox inactive, KB-3-1 cytotox inactive, SW480 rereplic 6%, IL-1B inflam inh -99* and MCF10A rereplic -1%.
Screening CN(C)c1oc(-c2ccccc2Cl)nc1P(=O)(c1ccccc1)c1ccccc1 returned KB-V1 MDR tox 7.3µM*, KB-3-1 cytotox inconclusive, SW480 rereplic inconclusive, IL-1B inflam inh -62* and MCF10A rereplic 18µM*.
